Screens deposited in PubChem BioAssay by University of Kansas High Throughput Screening Laboratory.
The sample as a whole holds a higher share of hits than the screen did.
Pf apPOL block = Pf-apPOL inhibitors, biochemical, fluorescence; Plasmodium falciparum apicoplast DNA polymerase (apPOL); Recombinant Pf-apPOL, molecular beacon fluorescence, 1.5 h; inhibition, % at 10 µM; hit rate 0.25% among 210,000; AID 1794808, 2022
mHTT-CaM PPI inh = mutant huntingtin-calmodulin interaction inhibitors – biochemical, AlphaScreen, primary screen | hit rate 3.6% among 190,000 | AID 1671202, 2021 | inhibition, % at 15 µM | AlphaScreen His-mHTT/GST-CaM binding, luminescence;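 further: 0% = both proteins with DMSO and 100% = one protein alone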
Target sequence (P42858 whole entry, looked up, stated change not applied): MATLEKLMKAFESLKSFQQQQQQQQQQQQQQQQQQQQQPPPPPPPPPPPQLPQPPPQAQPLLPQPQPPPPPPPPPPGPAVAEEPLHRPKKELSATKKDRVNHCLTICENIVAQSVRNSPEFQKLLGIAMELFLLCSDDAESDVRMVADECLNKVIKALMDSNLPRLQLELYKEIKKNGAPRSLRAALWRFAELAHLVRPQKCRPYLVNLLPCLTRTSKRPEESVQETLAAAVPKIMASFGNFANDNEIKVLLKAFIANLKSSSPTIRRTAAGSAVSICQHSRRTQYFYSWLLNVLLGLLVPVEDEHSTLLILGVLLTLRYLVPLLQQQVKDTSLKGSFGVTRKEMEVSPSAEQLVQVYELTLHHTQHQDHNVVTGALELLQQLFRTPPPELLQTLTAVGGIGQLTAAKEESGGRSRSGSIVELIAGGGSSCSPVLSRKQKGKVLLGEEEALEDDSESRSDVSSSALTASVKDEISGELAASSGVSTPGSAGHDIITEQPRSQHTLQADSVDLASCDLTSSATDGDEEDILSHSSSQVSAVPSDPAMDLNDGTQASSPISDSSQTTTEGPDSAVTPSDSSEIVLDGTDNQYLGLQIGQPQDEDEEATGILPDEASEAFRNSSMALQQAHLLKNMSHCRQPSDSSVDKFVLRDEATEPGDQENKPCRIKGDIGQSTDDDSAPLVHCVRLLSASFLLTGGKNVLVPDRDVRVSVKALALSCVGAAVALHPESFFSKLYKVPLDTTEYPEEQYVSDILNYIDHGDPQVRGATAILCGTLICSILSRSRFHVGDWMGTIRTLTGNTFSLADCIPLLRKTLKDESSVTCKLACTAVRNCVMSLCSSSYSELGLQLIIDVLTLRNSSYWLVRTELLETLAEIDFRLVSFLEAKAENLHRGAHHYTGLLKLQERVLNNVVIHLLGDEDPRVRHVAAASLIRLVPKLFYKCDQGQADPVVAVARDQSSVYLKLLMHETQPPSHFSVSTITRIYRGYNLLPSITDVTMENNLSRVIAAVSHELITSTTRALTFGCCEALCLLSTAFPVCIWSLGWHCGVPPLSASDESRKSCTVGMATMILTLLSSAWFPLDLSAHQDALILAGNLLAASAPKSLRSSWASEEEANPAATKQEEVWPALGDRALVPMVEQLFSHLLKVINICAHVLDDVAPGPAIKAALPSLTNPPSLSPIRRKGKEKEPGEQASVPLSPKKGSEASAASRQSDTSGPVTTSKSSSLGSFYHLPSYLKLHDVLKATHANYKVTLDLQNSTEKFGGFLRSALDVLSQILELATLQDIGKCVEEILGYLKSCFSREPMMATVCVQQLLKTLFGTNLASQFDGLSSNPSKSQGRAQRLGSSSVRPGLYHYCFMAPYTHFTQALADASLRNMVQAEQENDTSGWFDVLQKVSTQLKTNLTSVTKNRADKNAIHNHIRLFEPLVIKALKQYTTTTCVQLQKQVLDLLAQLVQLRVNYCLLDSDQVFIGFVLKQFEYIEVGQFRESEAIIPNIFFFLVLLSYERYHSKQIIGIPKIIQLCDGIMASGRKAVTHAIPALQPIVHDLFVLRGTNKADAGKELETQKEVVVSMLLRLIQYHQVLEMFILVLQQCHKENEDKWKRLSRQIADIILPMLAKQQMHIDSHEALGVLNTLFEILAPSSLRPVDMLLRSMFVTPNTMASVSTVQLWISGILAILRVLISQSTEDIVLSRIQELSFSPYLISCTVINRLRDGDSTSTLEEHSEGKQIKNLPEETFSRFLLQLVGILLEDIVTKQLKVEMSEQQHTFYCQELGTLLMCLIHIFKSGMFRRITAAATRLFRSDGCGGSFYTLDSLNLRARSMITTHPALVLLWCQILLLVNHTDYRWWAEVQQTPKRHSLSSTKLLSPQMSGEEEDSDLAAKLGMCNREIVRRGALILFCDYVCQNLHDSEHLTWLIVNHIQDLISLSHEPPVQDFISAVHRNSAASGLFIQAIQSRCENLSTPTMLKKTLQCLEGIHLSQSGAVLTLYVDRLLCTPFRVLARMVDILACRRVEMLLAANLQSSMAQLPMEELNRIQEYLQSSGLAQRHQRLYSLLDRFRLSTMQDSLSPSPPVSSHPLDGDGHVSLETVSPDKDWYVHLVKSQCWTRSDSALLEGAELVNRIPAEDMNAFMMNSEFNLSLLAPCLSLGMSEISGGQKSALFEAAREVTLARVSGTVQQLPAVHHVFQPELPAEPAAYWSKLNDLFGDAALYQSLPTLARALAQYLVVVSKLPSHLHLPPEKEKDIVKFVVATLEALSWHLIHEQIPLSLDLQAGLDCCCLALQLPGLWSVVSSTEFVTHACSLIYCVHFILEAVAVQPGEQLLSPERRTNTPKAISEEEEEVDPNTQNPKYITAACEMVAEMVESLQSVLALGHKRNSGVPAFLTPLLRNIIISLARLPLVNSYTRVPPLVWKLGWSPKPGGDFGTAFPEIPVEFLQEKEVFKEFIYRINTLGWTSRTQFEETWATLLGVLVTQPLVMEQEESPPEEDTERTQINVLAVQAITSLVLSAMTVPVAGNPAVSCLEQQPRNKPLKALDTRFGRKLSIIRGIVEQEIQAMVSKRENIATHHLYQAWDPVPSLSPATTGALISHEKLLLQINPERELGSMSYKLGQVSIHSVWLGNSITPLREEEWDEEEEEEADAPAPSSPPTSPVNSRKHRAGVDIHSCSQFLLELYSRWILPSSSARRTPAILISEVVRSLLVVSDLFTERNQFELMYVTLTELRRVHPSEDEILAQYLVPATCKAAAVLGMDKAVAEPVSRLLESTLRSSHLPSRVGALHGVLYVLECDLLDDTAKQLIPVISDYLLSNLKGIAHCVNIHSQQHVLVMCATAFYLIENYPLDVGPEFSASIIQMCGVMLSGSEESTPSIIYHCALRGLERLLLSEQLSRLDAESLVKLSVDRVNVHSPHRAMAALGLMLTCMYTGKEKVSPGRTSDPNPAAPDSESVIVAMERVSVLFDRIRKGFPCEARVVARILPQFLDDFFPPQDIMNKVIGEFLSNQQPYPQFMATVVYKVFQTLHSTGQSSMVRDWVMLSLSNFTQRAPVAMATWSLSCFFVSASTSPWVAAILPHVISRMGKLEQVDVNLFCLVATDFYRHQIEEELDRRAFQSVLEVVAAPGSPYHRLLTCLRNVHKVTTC
Starred values were filed as active, the others as inactive; i = inactive; x = not tested or not shown; + = active, no number. No stated cut-off is given here; in the data, active means inhibition above about 50%; inactive means the rest.

SMILES	Pf apPOL block	mHTT-CaM PPI inh
COc1cc(C(=O)O/N=C2\C=CC(=O)C=C2C)cc(OC)c1OC	0	i
COC(=O)c1ccc(Oc2coc3c4c(ccc3c2=O)OCN(Cc2ccccn2)C4)cc1	-36	100*
Cc1c(C)n(C(=O)CSc2nc3ccccc3o2)c2ccccc12	19	-6
Cc1cc(NC(=O)c2ccccc2)cc(C)c1O	-3	-1
CC1CC[N+](C)(CC(O)COc2ccc(C34CC5CC(CC(C5)C3)C4)cc2)CC1 (stereo not given)	-1	-9
CCOc1ccc(NC(=O)c2cccc3ccccc23)c([N+](=O)[O-])c1	-2	63*
Cc1cccc(-c2nnc(C)c(N3CCC(C)CC3)n2)c1	-1	42
CC1CC(=O)N(c2ccc(NC3CCCc4ccccc43)c([N+](=O)[O-])c2)C1=O (stereo not given)	-24	32
O=C(NCc1cccc(F)c1)C1CCN(c2cncnc2N2CCCC2)CC1	-9	17
COc1ccc(C2C3=C(Nc4ncnn42)c2ccccc2OC3c2ccccc2Cl)cc1OC (stereo not given)	-6	70*
CCOc1ccc(C2OC(=O)Cc3cc(OCC)c(OCC)cc32)cc1OCC (stereo not given)	0	7
Cc1cc2[nH]c(C(=O)Nc3ccccc3Cl)c(CN3CCOCC3)c2s1	33	20
CC(=O)NS(=O)(=O)c1ccc(NC(=O)COc2ccc([N+](=O)[O-])cc2)cc1	0	-4
O=C(c1cc(-c2ccncc2)nc2ccccc12)N1CCN(c2cccc(Cl)c2)CC1	-6	91*
CC(=Cc1ccccc1)C=C1SC(=S)N(C(CCC(=O)O)C(=O)O)C1=O (stereo not given)	-142	11
Cc1cc2[nH]c(C(=O)Nc3ccccc3C)c(CN3CCOCC3)c2s1	-3	50*
O=C(c1ccncc1)N1CCc2c(nc3cc(-c4ccccc4Cl)[nH]n3c2=O)C1	2	10
CCCN1C(=O)C(CC(=O)N2CCCC(C)C2)Sc2ncccc21 (stereo not given)	-3	-2
O=C(NC(Nc1ccccc1)C(Cl)(Cl)Cl)c1ccc(Br)cc1 (stereo not given)	4	57*
Cc1cc2n(n1)CCC(=O)N2CCCC(=O)N1CCN(C(=O)c2ccco2)CC1	-3	0
CSc1nnc(-c2nn(C)c3c2CN(C(=O)c2ccco2)CC3)n1C	-4	-2
COCC(C)NCc1ccccc1OC (stereo not given)	-4	-4
O=C(NCCc1c[nH]c2ccccc12)C1CCN(c2ccncc2)CC1	-2	14
CC(C)C(=O)NC(/C=C/c1ccccc1)c1cc([N+](=O)[O-])c2cccnc2c1O (stereo not given)	-4	5
COc1ccc(CN2CCCC(c3nncn3C)C2)c(Cl)c1OC (stereo not given)	-1	5
SMILES	Pf apPOL block	mHTT-CaM PPI inh
Cc1cc(C)c(S(=O)(=O)NCCC2CCN(C(=O)c3ccc(F)cc3)CC2)cc1C	1	56*
O=C1N=C(N2CCOCC2)S/C1=C\c1ccc(-c2ccccc2)o1	-2	80*
O=[N+]([O-])c1ccc(O)c(N=Cc2sc3ccccc3c2O)c1	-5	43
Cc1ccc(NC(=O)N2CCCC2c2ccc(C)cc2)cc1 (stereo not given)	2	-13
COc1ccc(CN2COc3ccc4c(=O)c(-c5ccccc5)c(C)oc4c3C2)cc1	-9	12
COc1ccc(C2CC(c3ccccc3O)=NC3(CCN(C(C)=O)CC3)N2)cc1OC (stereo not given)	-3	51*
CCOc1ccc(C2Oc3c(cc(Br)cc3OC)C=C2[N+](=O)[O-])cc1OCC (stereo not given)	-3	62*
O=c1oc2ccc(O)cc2s1	x	27
COc1ccc(-c2[nH]ncc2-c2cnn(-c3ccccc3)c2)c(O)c1C	3	17
O=C(CN1CCN(C(=O)Nc2ccc(Cl)cc2)CC1=O)NCc1ccc(F)cc1	-1	4
COc1ccccc1NC1=CC(=NS(=O)(=O)c2ccc(F)cc2)c2ccccc2C1=O	2	94*
COc1ccc(C(=O)NCCc2ccc(S(N)(=O)=O)cc2)cc1[N+](=O)[O-]	-2	0
Cc1[nH]c2ccccc2c1/C=N\Nc1nc2ccccc2[nH]1	x	+
CC1CCN(C(=O)c2cnn3ccc(C4CCN(C(=O)Nc5ccccc5)CC4)cc23)CC1	0	44
CN1CC=C2C(C#N)=C(N)C(C#N)(C#N)C(c3cccc(Cl)c3)C2C1 (stereo not given)	-3	9
O=C(NCc1ccccn1)c1cc2sccc2n1CC1CC1	-12	13
CCC(=O)N1CCCC(c2ccnc(Nc3cccc(C)c3)n2)C1 (stereo not given)	-5	57*
CCn1nc(-c2ccccn2)nc2c(=O)n(C)c(=O)nc1-2	6	84*
Cc1cc(C)cc(NC(=O)Nc2nccn(-c3cc(C)cc(C)c3)c2=O)c1	0	-5
COc1ccc(C(NC(=O)C(C)C)c2ccc3cccnc3c2O)cc1OC (stereo not given)	3	100*
COc1ccc(NC(=O)N2CCc3c(nc4cc(-c5ccccc5)[nH]n4c3=O)C2)c(OC)c1	0	52*
Cc1ccc2c(C(=O)N3CCOCC3)cc(NC(=O)C3CCC3)cc2n1	17	4
Cc1ccc(-c2csc3c(=O)n(CC(=O)Nc4ccc(C)c(C)c4)cnc23)cc1	-4	-19
CCc1nc(C2CCCN(C(=O)C3(c4ccccc4)CC3)C2)n[nH]1 (stereo not given)	4	-9
Cc1ccccc1-c1nnn(CC(=O)Nc2cccc(C)c2C)n1	-2	6
SMILES	Pf apPOL block	mHTT-CaM PPI inh
O=C(Nc1cccc(F)c1)c1cc(S(=O)(=O)NCCc2ccccc2)ccc1F	-4	6
O=[N+]([O-])c1ccc2c(c1)C(N1CCOCC1)/C(=C/c1ccccc1)O2 (stereo not given)	-4	18
CCOC(=O)c1ccccc1NC(=O)CSc1nnc(-c2c[nH]c3ccccc23)n1C	-11	1
O=C(Nc1ccc(Cl)cc1F)c1cc(S(=O)(=O)NCc2ccc(F)cc2)ccc1F	-7	1
Cc1ccccc1-n1nc2c(c1NC(=O)c1cccc(Cl)c1)CSC2	-5	71*
Nc1c(C(=O)O)sc2nc3c(cc12)CCCC3	x	-4
Cc1c(N(C(=O)c2ccc([N+](=O)[O-])cc2)C(C)C)c(=O)n(-c2ccccc2)n1C	-1	-1
COCC1CCN(C(=O)c2cccc(N3CCNC(c4ccccc4)C3)n2)CC1 (stereo not given)	-14	8
O=S(=O)(c1cccn2cnnc12)N(Cc1ccccc1F)c1ccc(F)c(F)c1	-5	61*
O=C1NN(c2ccccc2)C(=O)/C1=C/c1cc(Br)ccc1O	-8	3
O=[N+]([O-])c1cccc(Nc2nc(-c3ccncc3)cs2)c1	0	2
Cc1ccccc1C(=O)NCCSc1c(C)[nH]c2ccccc12	3	11
CC1=NN(c2cccc(Cl)c2)C(=O)/C1=C/c1ccc(F)cc1	7	8
CC(C)S(=O)(=O)c1ccc(CC(=O)NCC(O)c2ccc(C(F)(F)F)cc2)cc1 (stereo not given)	-5	-4
COc1cccc(C(=O)N2CCN(C(=O)c3ccc(-c4ccccc4)cc3)CC2)c1OC	6	52*
